Laboratory results published in PubChem BioAssay AID434982 (The Scripps Research Institute Molecular Screening Center, 2010).
The whole screen tested about 15,000 compounds, of which about 60 (0.4%) were called active. Rule as the data show it: active = activation above about 2.2%; inactive = the rest. Shown is part of a subset that was picked to be rich in actives.

Assay: activates NOTCH signaling in reporter cells (AID 434982)
Settings: NOTCH signaling luciferase reporter cells, luminescence; at 2.5 µM; stronger effect = higher value

Compound | activation
Cc1nc2ccccn2c1C(=O)N/N=C/c1cn(-c2ccccc2)nc1-c1cccs1 | -0.2% (inactive)
Cc1onc(-c2ccccc2Cl)c1NC(=O)N1c2ccc(F)cc2CCC1C (stereo unspecified) | -0.44% (inactive)
COC(=O)c1ccc2snnc2c1 | -0.29% (inactive)
COC(=O)c1sc(SC)c(-c2ccn[nH]2)c1C | 0.4% (inactive)
O=C1Nc2ccccc2C12NNC(=S)NN2 | -0.45% (inactive)
O=C(Nc1ccc(Cl)cc1)c1csc(COc2ccc3nonc3c2)n1 | -0.05% (inactive)
O=S(=O)(NC1Cc2ccccc2C1)c1ccc(-c2csnn2)cc1 | -0.03% (inactive)
CC1CN(c2ccc(NC(=S)NCc3cccs3)cc2)CC(C)O1 (stereo unspecified) | -0.73% (inactive)
CSC(=CC(=O)c1cccs1)SC | -0.45% (inactive)
CN(NS(=O)(=O)c1ccc(C(F)(F)F)cc1)c1cnn(C)c(=O)c1Cl | -0.2% (inactive)
Oc1ccccc1C=NCCCN=Cc1ccccc1O | -0.99% (inactive)
CS(=O)(=O)c1csc(C(=O)NCc2cccnc2)c1Cl | -0.31% (inactive)
N#Cc1ccc(Oc2ccc(Cl)cc2)c([N+](=O)[O-])c1 | -0.29% (inactive)
N#Cc1c(-c2ccccc2)c(-c2ccccc2)n[nH]c1=O | -0.27% (inactive)
O=C(/C(=N\N=C\c1ccc2c(c1)OCO2)c1ccccc1)c1ccccc1 | -0.24% (inactive)
CCOC(=O)C(O)(NC(=O)Nc1ccccc1)C(F)(F)F (stereo unspecified) | -0.73% (inactive)
COc1cc(C=C(C#N)C#N)cc(OC(C)=O)c1OC(C)=O | -0.27% (inactive)
Cn1cc(Cl)c(/C=C(\C#N)C(N)=O)n1 | -0.29% (inactive)
Cc1ccc(SCC(=O)Nc2ccc(F)cc2F)cc1 | 0.31% (inactive)
COCCCN/C(SCc1c(F)cccc1Cl)=C(\C#N)C(N)=O | 0.49% (inactive)
NC(=S)N/N=C\Cc1nnnn1-c1ccc(Cl)cc1 | 0.16% (inactive)
COc1cccc(/C=C2\SC(=S)C(N)C2=O)c1OC (stereo unspecified) | 0.34% (inactive)
COc1ccc(C(=O)NNC(=O)c2c(OC)cc(C(F)(F)F)cc2C(F)(F)F)cc1 | 0.11% (inactive)
O=C1c2cc(S(=O)(=O)Oc3ccccc3)ccc2-c2ccc(S(=O)(=O)Oc3ccccc3)cc21 | -1.18% (inactive)
Cc1ncn2cc(-c3ccc(Cl)cc3Cl)[nH]c(=O)c12 | -0.34% (inactive)
O=C(O)CC1(CC(=O)Nc2ccccc2-n2cccn2)CCCCC1 | -0.3% (inactive)

Compound | activation
CCCN(CCC)S(=O)(=O)c1ccc(C(=O)Oc2c(C)cccc2OC)cc1 | 0.36% (inactive)
CCOC(=O)Cc1cnc(NN=C2C3CC4CC(C3)CC2C4)s1 | -0.83% (inactive)
CCOc1c(N2CCCCC2)c(=O)c1=O | -0.13% (inactive)
Cn1c(=O)c2c(ncn2Cc2nnc(-c3ccccc3)o2)n(C)c1=O | -0.05% (inactive)
O=C1c2ccccc2C(=O)N1CNc1ccc(C2CCCCC2)cc1 | -0.31% (inactive)
CCOC(=O)c1c(C)nn(-c2ncccc2NC(=O)Nc2cccc(Cl)c2Cl)c1C | -0.32% (inactive)
COc1ccc(NC(=S)Nc2ccc(F)cc2F)c([N+](=O)[O-])c1 | -0.83% (inactive)
CCOC(=O)/C=C(/Nc1ccccc1SC)c1ccccc1 | -0.36% (inactive)
O=C1C(Nc2ccccc2)=CC(c2ccc([N+](=O)[O-])cc2)N1c1ccccc1 (stereo unspecified) | -0.41% (inactive)
CCOC(=O)c1sc(SCCS(=O)(=O)c2ccc(Cl)cc2)c(C#N)c1-c1ccccc1 | -0.58% (inactive)
N#Cc1ccc(-c2csc(COc3ccccc3Cl)n2)cc1 | 0.49% (inactive)
Cc1noc(C)c1C(=O)c1c(C)[nH]n(-c2ccccc2)c1=O | 0.14% (inactive)
Cn1cnc([N+](=O)[O-])c1N1CCN(C(c2ccccc2)c2ccccc2)CC1 | -0.25% (inactive)
CSc1cccc(NC(=O)C(=O)NCCc2ccccn2)c1 | -1.05% (inactive)
CC(N)=NCCc1ccncc1 | -0.78% (inactive)
Cc1nc(-c2ccccc2)sc1-c1nnc(C2CC2)o1 | -0.45% (inactive)
CN(n1cnc2ccccc2c1=O)S(=O)(=O)c1cc(Cl)sc1Cl | -0.39% (inactive)
CC(C)S(=O)(=O)c1cscc1N/C=C(/C#N)C(=O)C1CC1 | 0% (inactive)
Cc1nc2c(ncn2-c2ccccc2)c(=O)n1NC(=O)CN1CCCC1 | -4.07% (inactive)
O=C(Nc1ccccc1N1CCOCC1)NC1CCN(C(=O)OCc2ccccc2)CC1 | -0.87% (inactive)
O=C(N/N=C/c1cccs1)C(=O)Nc1ccc(Cl)c(Cl)c1 | -0.5% (inactive)
CC(=O)NC12CC3(C)CC(C)(CC(C)(C3)C1)C2 | 1.34% (inactive)
COc1ccc2cc(/C(C)=N/OC(=O)Nc3ccccc3)ccc2c1 | 0.13% (inactive)
Cc1cc(C(=O)NCCNS(=O)(=O)c2ccc(Cl)cc2)c(C)o1 | -0.14% (inactive)
CCOC(=O)c1cc(CC)sc1NC(=O)c1cccnc1Oc1ccccc1 | 0.22% (inactive)
CCOC(=O)c1ccc(NC)c(N)c1 | -0.75% (inactive)

Compound | activation
CSc1ccc(Br)cc1 | 0.1% (inactive)
O=C(Nc1ccc(OC(F)F)cc1)Nc1coc(-c2ccccc2)c1 | -0.11% (inactive)
COC(=O)C(C#N)c1ccc(C(F)(F)F)cc1[N+](=O)[O-] (stereo unspecified) | -0.67% (inactive)
Cc1ccc(S(=O)(=O)NC(=O)NNc2ncnc3scc(-c4ccccc4)c23)cc1 | -0.88% (inactive)
Fc1ccc(NC(=S)N2CCN=C2Nc2ccc(F)cc2)cc1 | -1.11% (inactive)
O=C(O)c1ccccc1Nc1ccccc1F | -0.29% (inactive)
CC(=O)N1c2ccccc2C=Cc2ccccc21 | -5.39% (inactive)
S=C1NCN(CCCn2ccnc2)CN1 | 0.16% (inactive)
CSc1nsc(SC)c1C(=O)NC(=O)NNc1ccc(F)c(Cl)c1 | -0.35% (inactive)
O=C(O)/C=C/C(=O)Nc1ccc(NC(=O)c2ccccc2O)cc1 | 0.22% (inactive)
CN(C)c1ccc(/C=C(\C#N)S(C)(=O)=O)c(Cl)c1 | -0.47% (inactive)
CCCCc1c(O)cc(-c2ccccc2)n(Cc2ccccc2)c1=O | -0.19% (inactive)
O=C(Cn1c(=Nc2ccc(F)cc2)oc2ccccc2c1=O)c1ccccc1 | -0.66% (inactive)
O=C(O)CC1(CC(=O)Nc2ccc(N3CCCCC3)cc2)CCCCC1 | -0.6% (inactive)
Cn1c(S(=O)(=O)O)nc2ccccc21 | -0.35% (inactive)
CC(=O)Nc1ccc(NC(=O)c2cc(C)ccc2[N+](=O)[O-])c(C)c1 | -0.09% (inactive)
N#C/C=C/c1ccc(C(F)(F)F)cc1[N+](=O)[O-] | -0.41% (inactive)
CCOC(=O)C(=CNc1ccc2n[nH]nc2c1)C(=O)OCC | -0.78% (inactive)
N#CC(C#N)=Cc1cccn1-c1ccc(C(F)(F)F)cc1 | -0.29% (inactive)
N/C(=N\OCc1noc(-c2ccsc2)n1)c1ccc(C(F)(F)F)cc1 | -0.33% (inactive)
CSc1nnc(-c2ccc(C(F)(F)F)cn2)o1 | 0.03% (inactive)
Cc1cc(C(F)(F)F)nc2c(-c3noc(-c4ccccc4)n3)cnn12 | -0.99% (inactive)
Cc1ccc(S(=O)(=O)N/N=C/c2ccc(O)cc2O)cc1 | -0.7% (inactive)
COc1ccc(Cc2nc(C(C)(C)C)cs2)cc1 | 0.28% (inactive)
Cc1cccc(Cl)c1NC(=S)NCCNC(=O)OC(C)(C)C | -0.1% (inactive)
COC(=O)c1ccccc1NC(=O)c1ccc(Oc2cc(Cl)cc(Cl)c2)o1 | -0.31% (inactive)

Compound | activation
Cc1ccc(OC(=O)c2cccc([N+](=O)[O-])c2)c(Br)c1 | 0.36% (inactive)
COC(=O)c1ccc(S(=O)(=O)N2CCN(c3ccc([N+](=O)[O-])cn3)CC2)n1C | 0.16% (inactive)
FC(F)(F)c1cc(-c2ccc(Br)cc2)n[nH]1 | 0.22% (inactive)
Cc1ccc(CSC(=N)N)cc1 | 0.1% (inactive)
CCOC(=O)/C(C#N)=C/NNc1c(C)csc1C(=O)OC | 0.05% (inactive)
N#C/C(=C\c1cccs1)C(=O)NCCc1c[nH]c2ccccc12 | 0.42% (inactive)
N#C/C(=C\c1cccn1S(=O)(=O)c1ccccc1)C(=O)c1ccccc1 | 0.09% (inactive)
N#C/C(=C\C=C\c1ccccc1)c1nc2ccccc2[nH]1 | -5.39% (inactive)
Cn1cnc(S(=O)(=O)Nc2ccc3[nH]ccc3c2)c1 | -0.46% (inactive)
Cc1c(S(=O)(=O)N2CCOCC2)ccc(Cl)c1F | -1.27% (inactive)
Cc1ccc(/C=c2\sc3nc4ccccc4n3c2=O)o1 | -0.36% (inactive)
CCOC(=O)COc1cccc2c(C)cc(=O)oc12 | -0.24% (inactive)
O=C1C=C(c2ccccc2)CN(C2CCCCC2)C1=O | -1.07% (inactive)
COC(=O)c1noc(C)c1-c1ccnn1C(=O)c1ccc(Cl)cc1 | 0.11% (inactive)
Cc1cc(-c2nc(C(=O)NN3CCCCC3)cs2)no1 | -0.7% (inactive)
NC(=O)C1CCN(CC(O)CSc2ccc(F)cc2)CC1 (stereo unspecified) | -5.86% (inactive)
CCOC(=O)C(=CNc1cc(C(F)(F)F)ccc1NCc1ccccc1)C(=O)OCC | -0.25% (inactive)
Clc1ccc(C2=NN(Cc3ccccc3)CC2)s1 | 0.29% (inactive)
COc1ccc(CCN=C(C)c2cc(Cl)cc(Cl)c2O)cc1OC | -0.13% (inactive)
Cc1ccc(NC(C(=O)O)c2ccccc2)cc1 (stereo unspecified) | -0.61% (inactive)
CC(C)(C)OC(=O)n1ccc2cc(Br)ccc21 | -0.83% (inactive)
CCOC(=O)CCC(=O)OC(C(=O)c1ccccc1)c1ccccc1 (stereo unspecified) | -0.16% (inactive)
O=C(Cc1cc(F)cc(F)c1)n1nccc1-c1cccs1 | -0.68% (inactive)
